HTR5A ag ctr: HTR5A agonists in luminescence cell assay, primary screen, counter-screen for OPRM1-OPRD1 heterodimer agonist project, full-deck HTS; 5-hydroxytryptamine receptor 5A (Homo sapiens), P47898; cell-based; activation, % at 9.3 µM; 0.61% of 340,000 active; AID 504692, 2011; in the data active means activation mostly above about 9.5%, no sharp cut-off; inactive means mostly below about 7.6%;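 further: 0% = cells with vehicle only and 100% = reference agonist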
MOR-DOR inv ag: inverse agonists of MOR-DOR heterodimerization, primary screen, cell-based, luminescence | Mu-type opioid receptor (Homo sapiens) + Delta-type opioid receptor (Homo sapiens), … | cell-based MOR-DOR heterodimer luminescence, inverse agonism | inhibition, % at 9.3 µM | 0.21% of 340,000 active | AID 504357, 2011; in the data active means inhibition above about 22%, passing the limit was not always enough;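 further: 0% = cells with DMSO and 100% = wells without cells with DMSO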
Target sequence (P35372 whole entry, looked up): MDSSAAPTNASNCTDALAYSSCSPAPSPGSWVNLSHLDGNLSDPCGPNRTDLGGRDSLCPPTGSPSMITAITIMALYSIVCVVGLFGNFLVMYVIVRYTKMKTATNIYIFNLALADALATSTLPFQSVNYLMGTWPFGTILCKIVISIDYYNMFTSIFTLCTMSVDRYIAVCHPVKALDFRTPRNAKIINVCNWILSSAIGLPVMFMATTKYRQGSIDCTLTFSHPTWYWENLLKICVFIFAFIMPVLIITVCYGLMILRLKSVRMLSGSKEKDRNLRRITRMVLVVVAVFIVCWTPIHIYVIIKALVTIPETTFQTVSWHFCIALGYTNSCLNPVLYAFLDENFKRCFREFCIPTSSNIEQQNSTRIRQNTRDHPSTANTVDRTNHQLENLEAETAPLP
Target sequence (P41143 whole entry, looked up): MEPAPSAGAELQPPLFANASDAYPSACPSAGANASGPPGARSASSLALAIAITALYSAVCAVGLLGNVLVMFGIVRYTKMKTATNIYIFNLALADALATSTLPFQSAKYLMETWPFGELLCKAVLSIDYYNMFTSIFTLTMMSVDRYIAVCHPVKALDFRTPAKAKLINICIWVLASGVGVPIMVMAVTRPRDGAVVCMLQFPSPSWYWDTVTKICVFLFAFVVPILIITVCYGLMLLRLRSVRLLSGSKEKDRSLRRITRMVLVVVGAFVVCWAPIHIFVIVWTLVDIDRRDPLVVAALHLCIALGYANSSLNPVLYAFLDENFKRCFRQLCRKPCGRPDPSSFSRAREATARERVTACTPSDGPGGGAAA
HTR5A inv ctr: HTR5A inverse agonists in luminescence cell assay, primary screen, counter-screen for OPRM1-OPRD1 heterodimer inverse agonist project, full-deck HTS | 5-hydroxytryptamine receptor 5A (Homo sapiens), P47898 | HTR5A cell line, inverse agonism | inhibition, % at 9.3 µM | 0.083% of 340,000 active; in the data active means inhibition mostly above about 23%, no sharp cut-off; inactive means mostly below about 18%;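 further: 0% = cells with DMSO and 100% = no-cell wells with DMSO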
MOR-DOR ag-1: agonists of OPRM1-OPRD1 heterodimerization, primary screen, cell-based, luminescence. Mu-type opioid receptor (Homo sapiens) + Delta-type opioid receptor (Homo sapiens), …. cells. activation, % at 9.3 µM. 0.3% of 340,000 active;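 further: 0% = vehicle-treated cells and 100% = reference agonist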
MOR-DOR ag-2: OPRM1-OPRD1 heterodimerization promoters, counter-screen for HTR5A agonist project, cell-based, luminescence; shares compounds with HTR5A ag ctr; U2OS counter-screen cells, complementation luminescence, 3 h; activation, % at 9.3 µM; 13% of 800 active
HTR5A ag conf: HTR5A agonists, retest of hits, confirmation, cell-based, luminescence. 17% of 800 active. HTR5A agonist cell assay. activation, % at 9.3 µM. AID 504915, 2011. shares compounds with HTR5A ag ctr; in the data active means activation above about 17%;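 further: 0% = cells with vehicle only and 100% = full reference agonist response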
* marks the source's active call; other numbers are inactive results. In the library only some 1.1% were active in any assay of this set; here they are far more common. Unless noted, no stated cut-off is given here; in the data, active means activation above about 18%; inactive means the rest.

For CN(C)c1ccc(/C=C2\SC(=S)N(Nc3ncc(C(F)(F)F)cc3Cl)C2=O)cc1 the results were HTR5A ag ctr 3, MOR-DOR inv ag 18, HTR5A inv ctr -10 and MOR-DOR ag-1 -4.
For C#CCOCCOCCOCCNc1nc(N2CCN(C(=O)CCCCCCCCCCNC(=O)Cn3cc(CCCCCN)nn3)CC2)nc(N2CCN(C(=O)CCCCCCCCCCNC(=O)Cn3cc(CCCCCN)nn3)CC2)n1 the results were HTR5A ag ctr 12, MOR-DOR inv ag 19, HTR5A inv ctr -34 and MOR-DOR ag-1 -3.
For Cc1ccc2[nH]c(=O)c3cc(C(=O)N(CCCOC(C)C)Cc4ccco4)sc3c2c1 the results were HTR5A ag ctr 27*, MOR-DOR inv ag -34, HTR5A inv ctr -83, MOR-DOR ag-1 6, MOR-DOR ag-2 11 and HTR5A ag conf 13.
`O=C(CN1C(=O)NC2(CCCC2)C1=O)NCc1ccc(Cl)cc1` gave HTR5A ag ctr -1, MOR-DOR inv ag 17, HTR5A inv ctr -4 and MOR-DOR ag-1 -4.
`CCOc1ccc(C(=O)N2CCN(Cc3ccccc3)CC2)cc1` gave HTR5A ag ctr -4, MOR-DOR inv ag 3, HTR5A inv ctr 14 and MOR-DOR ag-1 -1.
`Cc1cc(=O)[nH]c(N/N=C/c2c[nH]c3ccccc23)n1` gave HTR5A ag ctr 24*, MOR-DOR inv ag 0, HTR5A inv ctr 17, MOR-DOR ag-1 0, MOR-DOR ag-2 3 and HTR5A ag conf 46*.
`Cc1ccc(NC(=O)C(Nc2ccccc2)c2ccccc2)cc1` (configuration not stated) gave HTR5A ag ctr -7, MOR-DOR inv ag 19, HTR5A inv ctr 18 and MOR-DOR ag-1 -4.
For COC(=O)C1=C(C)N(CCc2c[nH]c3ccc(OC)cc23)C(=O)C1 the results were HTR5A ag ctr 17*, MOR-DOR inv ag -3, HTR5A inv ctr -32, MOR-DOR ag-1 1, MOR-DOR ag-2 3 and HTR5A ag conf 42*.
`Nc1nc(SCC(=O)Nc2cc(Cl)ccc2Cl)n[nH]1` gave HTR5A ag ctr 0, MOR-DOR inv ag 2, HTR5A inv ctr 1 and MOR-DOR ag-1 0.
Screening COc1ccc(NC(=O)CSc2nnc3n2CCCCC3)cc1S(=O)(=O)N1CCOCC1 returned HTR5A ag ctr -1, MOR-DOR inv ag -7, HTR5A inv ctr 4 and MOR-DOR ag-1 2.
For COc1ccc(NC(=O)CN2CCOCC2)cc1S(=O)(=O)N1CCCCC1 the results were HTR5A ag ctr -2, MOR-DOR inv ag -9, HTR5A inv ctr 4 and MOR-DOR ag-1 2.
For COc1cccc(NC(=O)c2cc(-c3ccncc3)nc3c(C)cc(C)cc23)c1 the results were HTR5A ag ctr 16*, MOR-DOR inv ag -32, HTR5A inv ctr -9, MOR-DOR ag-1 7, MOR-DOR ag-2 6 and HTR5A ag conf 8.
For CCOC(=O)c1c(CSC(=N)N)n(-c2ccc(C)cc2)c2cc(Br)c(OC(C)=O)cc12 the results were HTR5A ag ctr 17*, MOR-DOR inv ag -93, HTR5A inv ctr -98, MOR-DOR ag-1 16, MOR-DOR ag-2 14 and HTR5A ag conf 8.
Screening CCn1c(=NC(=O)c2ccco2)sc2cccc(F)c21 returned HTR5A ag ctr 20*, MOR-DOR inv ag -9, HTR5A inv ctr -62, MOR-DOR ag-1 2, MOR-DOR ag-2 3 and HTR5A ag conf -1.
Screening Cc1ccc(NC(=O)COC(=O)c2ccc(-n3nc(C)cc3C)cc2)c(F)c1 returned HTR5A ag ctr 5, MOR-DOR inv ag 1, HTR5A inv ctr 3 and MOR-DOR ag-1 0.
`CCC(C)(C)C1CCC2(CC1)NC(=O)N(CC(=O)NCCc1c[nH]c3ccccc13)C2=O` (configuration not stated) gave HTR5A ag ctr 19*, MOR-DOR inv ag -4, HTR5A inv ctr -52, MOR-DOR ag-1 1, MOR-DOR ag-2 2 and HTR5A ag conf 8.
`CCc1ccc(CN2CCC(Oc3ccc(C(=O)N4CCCC4)cc3)CC2)cc1` gave HTR5A ag ctr 1, MOR-DOR inv ag 16, HTR5A inv ctr 5 and MOR-DOR ag-1 -5.
Screening CCCCCCCCCn1c2c(c(=N)c3c1CCC3)CCC2 returned HTR5A ag ctr 25*, MOR-DOR inv ag 9, HTR5A inv ctr -62, MOR-DOR ag-1 -2, MOR-DOR ag-2 3 and HTR5A ag conf 3.
Screening CC(c1ccc(O)cc1)(c1ccc(O)cc1)c1ccc(CCBr)cc1 returned HTR5A ag ctr 15*, MOR-DOR inv ag 6, HTR5A inv ctr -53, MOR-DOR ag-1 -1, MOR-DOR ag-2 7 and HTR5A ag conf 3.
Screening Cc1ccc(C)c(NC(=O)COc2coc(CN3CCc4ccccc43)cc2=O)c1 returned HTR5A ag ctr 16*, MOR-DOR inv ag -7, HTR5A inv ctr -39, MOR-DOR ag-1 1, MOR-DOR ag-2 4 and HTR5A ag conf 2.
Cc1ccc2c(c1)C(=O)C(=O)N2CCCOc1ccccc1C was read as HTR5A ag ctr 4, MOR-DOR inv ag 19, HTR5A inv ctr -13 and MOR-DOR ag-1 -4.
Screening COc1ccc(S(=O)(=O)N2CCOCC2)cc1C(=O)NCc1c(C)nn(Cc2ccccc2)c1C returned HTR5A ag ctr 4, MOR-DOR inv ag 2, HTR5A inv ctr -12 and MOR-DOR ag-1 0.
Screening C=C1CC(COc2ccc3c(C)c(Cl)c(=O)oc3c2)(c2ccccc2)OC1=O (configuration not stated) returned HTR5A ag ctr -3, MOR-DOR inv ag 31, HTR5A inv ctr 12 and MOR-DOR ag-1 -7.
Screening CN(C(=O)CSc1nnc(Cc2cccs2)n1C1CC1)C1CCS(=O)(=O)C1 (configuration not stated) returned HTR5A ag ctr -5, MOR-DOR inv ag 12, HTR5A inv ctr 15 and MOR-DOR ag-1 -2.
`O=C(NN=Cc1cc(Br)c(O)c(Br)c1)c1ccccc1NS(=O)(=O)c1cccs1` gave HTR5A ag ctr -2, MOR-DOR inv ag 8, HTR5A inv ctr 7 and MOR-DOR ag-1 -2.
Oc1ccc(-c2csc(-c3c[nH]c4ccccc34)n2)c(O)c1 was read as HTR5A ag ctr 27*, MOR-DOR inv ag -36, HTR5A inv ctr -55, MOR-DOR ag-1 7, MOR-DOR ag-2 6 and HTR5A ag conf 26*.
Screening COc1cc(/C=C2/CC/C(=C/c3ccc(O)c(OC)c3)C2=O)ccc1O returned HTR5A ag ctr 23*, MOR-DOR inv ag -53, HTR5A inv ctr 14, MOR-DOR ag-1 10, MOR-DOR ag-2 0 and HTR5A ag conf 5.
COc1ccc(-c2c(-c3ccsc3)oc(=O)c3cc(OC)c(OC)cc23)cc1 was read as HTR5A ag ctr 23*, MOR-DOR inv ag -6, HTR5A inv ctr -61, MOR-DOR ag-1 1, MOR-DOR ag-2 3 and HTR5A ag conf 1.
